From PubChem BioAssay (NCI)
Compounds without any hit were thinned out: in the full panel of roughly 83,000, 20% have a hit.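 Results are percent growth after 48 hours of single-concentration exposure. 100 means growth as in untreated cells, lower positive values show inhibition; negative values down to -100 show cell death.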 A number with no mark means an inactive call. The source made the active and inactive calls. How the source made its calls: active means growth percent below 10; inactive means the rest.

Assays:
Assay in all cases: NCI-60 one-dose screen, 48 h (100 = growth as untreated, 0 = no growth, -100 = all killed)
Settings in all cases: 10 µM unless noted
SR leukemia = system: SR leukemia
RPMI-8226 leukemia = system: RPMI-8226 leukemia
OVCAR-8 ovarian = system: OVCAR-8 ovarian
OVCAR-5 ovarian = system: OVCAR-5 ovarian
OVCAR-4 ovarian = system: OVCAR-4 ovarian
SK-OV-3 ovarian = system: SK-OV-3 ovarian
IGROV1 ovarian = system: IGROV1 ovarian
OVCAR-3 ovarian = system: OVCAR-3 ovarian
HS 578T breast = system: HS 578T breast
NCI/ADR-RES ovarian = system: NCI/ADR-RES ovarian

| SMILES | growth (SR leukemia) | growth (RPMI-8226 leukemia) | growth (OVCAR-8 ovarian) | growth (OVCAR-5 ovarian) | growth (OVCAR-4 ovarian) | growth (SK-OV-3 ovarian) | growth (IGROV1 ovarian) | growth (OVCAR-3 ovarian) | growth (HS 578T breast) | growth (NCI/ADR-RES ovarian) |
| --- | --- | --- | --- | --- | --- | --- | --- | --- | --- | --- |
| COC(=O)C[C@](O)(CCCC(C)(C)O)C(=O)O[C@H]1C(OC)=C[C@@]23CCCN2CCc2cc4c(cc2[C@@H]13)OCO4 | -25% (active) | -18.1% (active) | -34.8% (active) | -14.5% (active) | -13.9% (active) | 2% (active) | -15.7% (active) | -28.5% (active) | -26% (active) | 96.3% |
| COc1ccc(/C=C/c2nc3ccccc3c(=O)n2CC(=O)Nc2ccc(Cl)cc2)cc1 | 70.8% | 84% | 27% | 92.7% | 17.2% | 78.7% | 96.5% | 50% | 23.3% | 56.1% |
| CN(C)CCOc1ccc(C(=O)C2[C@H](c3ccc(Cl)cc3)[C@@H](c3ccccc3)NC23C(=O)Nc2ccc(Br)cc23)cc1 (stereo not given in full) | -36.4% (active) | -30.8% (active) | -61.8% (active) | 36.4% | 33.9% | 96% | 29.1% | -4.55% (active) | 58.7% | 23% |
| COc1ccc(C2(SCCNCc3cc(N(C)C)ccn3)c3ccccc3C=Cc3ccccc32)cc1 | -28.5% (active) | -22.8% (active) | 9.18% (active) | 9.62% (active) | 43.7% | 36.5% | 40.8% | 14.6% | -3.79% (active) | -47.9% (active) |
| CC(=O)Nc1ccc(-n2cnc3cc(-c4ccc(O)cc4)ccc32)cc1C(F)(F)F | 16.3% | 16.6% | 16.1% | 37.9% | 40.8% | 56.3% | 35.1% | 24.7% | 0.862% (active) | 16.3% |
| Cc1cccc(NC(=O)[C@]23CCC(C)(C)CC2C2=CCC4[C@@]5(C)C[C@@H](O)[C@H](O)[C@@](C)(CO)C5CC[C@@]4(C)[C@]2(C)CC3)c1 (stereo not given in full) | -26% (active) | 2.61% (active) | 39.3% | -28.9% (active) | 23.5% | 36.9% | 35.6% | 41.3% | 31% | 7.61% (active) |
| O=C(COc1ccc(NC(=O)Nc2ccc(Cl)c(Cl)c2)cc1)N=Nc1c(O)[nH]c2ccc(Br)cc12 | 3.18% (active) | 3.61% (active) | -59.9% (active) | -44.5% (active) | -27% (active) | -43.3% (active) | -51% (active) | -76.4% (active) | -5.94% (active) | 82.4% |
| CC(=O)OC[C@@]1(C)C2CC[C@]3(C)C(CC=C4C5CC(C)(C)CC[C@]5(C(=O)Nc5ccc(Br)cc5)CC[C@]43C)[C@@]2(C)C[C@@H](OC(C)=O)[C@@H]1OC(C)=O (stereo not given in full) | 32% | 14.5% | 35.9% | 92.8% | 42% | 44% | 57.3% | 45% | 80.5% | 42.5% |
| CCN1C(=O)/C(=N\N=C(/C)c2ccc3c(c2)Nc2ccccc2S3)c2cc(Cl)ccc21 | 60.8% | 48% | 68.1% | 83.7% | 41.6% | 108% | 69.9% | 55.6% | 80% | 68.8% |
| CC(=O)Nc1ccc(-n2cnc3ccc(-c4ccc(O)cc4)cc32)cc1 | 15.8% | 38.9% | 42.1% | 72.2% | 67.3% | 66.8% | 27.2% | 54.3% | 8.57% (active) | 84.4% |
| Cc1ccc(C2CC(c3ccc(S(=O)(=O)NCCNc4nc(Nc5ccc(F)cc5)nc(N(C)C)n4)cc3)=Nc3c(N)nc(N)nc3N2)cc1 (stereo not given) | -6.57% (active) | 6.3% (active) | 52% | 92.6% | 53.2% | 101% | 69.8% | 67.5% | 65.2% | 88.9% |
| COc1ccc2c(c1)c(/C=N/Nc1ccc3ccccc3n1)cn2C | -17.3% (active) | -26.7% (active) | 28.9% | 7.2% (active) | 12.3% | 54% | 16.4% | -34.2% (active) | 18.2% | 2.35% (active) |
| CCOC(=O)/C=C/c1cccc2c1C(=O)NC(C)(c1cc3cc(Cl)ccc3oc1=O)N2 (stereo not given) | 1.88% (active) | 17.7% | 39.1% | 50.4% | 36.7% | -0.634% (active) | 13% | 34.4% | 41% | 22.7% |
| Cn1cc(-c2nc(N)nnc2-c2c[nH]c3ccc(F)cc23)c2cc(Br)cnc21 | 3.88% (active) | -6.78% (active) | 0.188% (active) | 14.9% | 29.8% | 19.8% | 15.8% | -33.2% (active) | 35.8% | 0.236% (active) |
| COc1cc(/C=C/C(=O)c2ccccc2)ccc1Oc1nc(Nc2ccc(F)cc2)nc(N(C)C)n1 | 1.38% (active) | -8.57% (active) | 22.1% | 49.1% | 27.7% | 79.7% | 48.8% | 39.4% | 36.2% | 11.3% |
| S=C(NCCc1ccccc1)Nc1ccc(OCc2nc3ccccc3[nH]2)cc1 | 95.7% | 101% | 102% | 105% | 108% | 99.4% | 113% | 112% | 109% | 110% |
| CCOC(=O)C1=C(N)N(c2ccccc2)C2=C(C(=O)CC(C)(C)C2)C1c1ccccc1Cl (stereo not given) | 32.5% | 22.5% | 83.6% | 86.8% | 74.6% | 90.1% | 92% | 62.7% | 93.4% | 74% |
| COc1ccc(-c2ccnc(SCc3cc4cc(Cl)ccc4[nH]c3=O)n2)cc1 | 92.5% | 73.8% | 34.1% | 135% | 10.1% | -2.33% (active) | 95.8% | 58.2% | -5.84% (active) | 44.8% |
| COc1ccc(C(=O)/C=C/c2ccc(Oc3nc(Nc4ccc(F)cc4)nc(N(C)C)n3)c(OC)c2)cc1 | 12.2% | 4.01% (active) | 37.9% | 82.6% | 43.5% | 94.4% | 63.1% | 57.2% | 58.3% | 40% |
| COc1cc2oc(-c3cccc(NC(=O)[C@H](CC(N)=O)NC(=O)OC(C)(C)C)c3)cc(=O)c2c(OC)c1OC | 58.4% | 69.3% | 73.3% | 95.5% | 94.6% | 140% | 96.9% | 105% | 83.1% | 102% |
| COc1ccc(C(=O)/C=C/c2ccc(OCc3ccccc3)c(OC)c2)cc1OC | 8.91% (active) | 9.53% (active) | -1.43% (active) | 4.82% (active) | 25.6% | 83.5% | 23.3% | 25.8% | 75.5% | 19.7% |
| COc1ccc(-c2ccc(SCC(=O)Nc3ccc(S(N)(=O)=O)cc3Br)nn2)cc1 | 92.7% | 85.8% | 48.7% | 99.6% | 38% | 62.3% | 105% | 98.3% | 44.8% | 95.3% |
| CN(C)CCOc1ccc(C(=O)C2[C@H](c3ccc(Cl)cc3)[C@@H](c3ccccc3)NC23C(=O)Nc2ccccc23)cc1 (stereo not given in full) | -18% (active) | 49.7% | 88.1% | 85.8% | 70.6% | 121% | 80.2% | 73.2% | 77.4% | 86.4% |
| CN(C)c1ccnc(CNCCSC2(c3ccc(C(F)(F)F)cc3)c3ccccc3CCc3ccccc32)c1 | -50.9% (active) | -47.8% (active) | -87.3% (active) | -22.7% (active) | 13.9% | -17.4% (active) | -5.42% (active) | -36.5% (active) | -23.4% (active) | -73.9% (active) |
| C#C[C@]1(O)CC[C@H]2[C@@H]3CC=C4c5sc(-c6ccc(O)c(O)c6)nc5CC[C@]4(C)[C@H]3CC[C@@]21C | -25.7% (active) | -50.4% (active) | -77.3% (active) | -87% (active) | -68.1% (active) | -78.2% (active) | -67.4% (active) | -56.3% (active) | -32.6% (active) | -27.2% (active) |
| O=C(NN1C(=O)/C(=C/C=C/c2ccc([N+](=O)[O-])o2)SC1=S)c1ccc(Cl)cc1 | 4.16% (active) | -23.8% (active) | -78.2% (active) | -97.7% (active) | -98.9% (active) | -99.6% (active) | -92.9% (active) | -98% (active) | -18.4% (active) | -42.6% (active) |
